# Source: PubChem BioAssay
# Activity calls are given as the source filed them. Unless noted, the rule behind the calls is not given here.
# Columns and labels:
# [1] = A549 cell viability effects, profiling panel, calcein-AM fluorescence, 48 h, basal (AID 1162); conditions: higher = more signal; note: test concentration not given here
# [2] = adipocyte viability effects, profiling panel, cell-based, 3T3-L1 adipocytes, calcein-AM fluorescence, 48 h, basal (AID 1163); conditions: 3T3-L1 adipocytes viability, higher = more signal; note: test concentration not given here
# [3] = HepG2 cell viability effects, profiling panel, calcein-AM fluorescence, 48 h, basal (AID 1164); conditions: higher = more signal; note: test concentration not given here
# [4] = MM1S cell viability effects, profiling panel, calcein-AM fluorescence, 48 h, basal (AID 1165); conditions: higher = more signal;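 note: viability of MM1S multiple myeloma cells under basal unstimulated conditions; test concentration not given here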
# [5] = basal RPMI8226 viability, no added stimulus, profiling panel, cell-based, calcein-AM fluorescence, 48 h, PK04 Diversity Set (AID 1166); conditions: RPMI8226 myeloma viability, higher = more signal;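 note: cells grown under basal conditions without added stimulus; test concentration not given here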
# [6] = basal HepG2 mitochondrial membrane potential changes, profiling panel, cell-based, JC-1 fluorescence, 24 h, 100 nL compound (AID 1167); conditions: higher = more signal; note: test concentration not given here
# [7] = basal 3T3-L1 adipocyte mitochondrial potential changes, profiling panel, cell-based, JC-1 fluorescence, 3T3-L1 adipocytes, 24 h, 100 nL compound (AID 1168); conditions: JC-1 mitochondrial fluorescence, higher = more signal, called active from +8 up or from −8 down; note: test concentration not given here
# [8] = basal RPMI8226 mitochondrial membrane potential changes, profiling panel, cell-based, JC-1 fluorescence, 24 h, 100 nL compound (AID 1169); conditions: RPMI8226 myeloma, JC-1 mitochondrial potential fluorescence, higher = more signal; note: test concentration not given here
# [9] = basal MM1S mitochondrial membrane potential changes, profiling panel, cell-based, JC-1 fluorescence, 24 h, 100 nL compound (AID 1170); conditions: higher = more signal; note: test concentration not given here
# [10] = A549 lung cancer cell viability effects, profiling panel, resazurin fluorescence, 24 h, PK04 Diversity Set (AID 1171); conditions: higher = more signal, called active from +8 up or from −8 down; note: test concentration not given here
# [11] = HepG2 liver cancer cell viability effects, profiling panel, resazurin fluorescence, 24 h, PK04 Diversity Set (AID 1172); conditions: higher = more signal; note: test concentration not given here
# [12] = basal S. cerevisiae growth modulation, no modifier, primary screen, OD600, strain BY4716, 24 h, basal condition (AID 1173); conditions: OD600, 24 h, higher = more signal, called active from +8 up or from −8 down
# [13] = MM1S myeloma cell viability, profiling panel, resazurin fluorescence, basal, 24 h, PK04 Diversity Set (AID 1174); conditions: higher = more signal, called active from +8 up or from −8 down;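 note: MM1S multiple myeloma cell line; test concentration not given here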
# [14] = molecular target: Dihydroorotate dehydrogenase (quinone), mitochondrial (Plasmodium falciparum (isolate 3D7)) (UniProt Q08210); experiment: PfDHODH enzyme inhibitors, primary screen, biochemical, C-terminal His tag, absorbance 600 nm (AID 1175); conditions: DCIP absorbance 600 nm, higher = more signal, called active from +8 up or from −8 down;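 note: recombinant parasite enzyme with a five histidine tag at its C terminus; test concentration not given here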
# Dihydroorotate dehydrogenase (quinone), mitochondrial (Plasmodium falciparum (isolate 3D7)), sequence (Q08210 whole entry, looked up): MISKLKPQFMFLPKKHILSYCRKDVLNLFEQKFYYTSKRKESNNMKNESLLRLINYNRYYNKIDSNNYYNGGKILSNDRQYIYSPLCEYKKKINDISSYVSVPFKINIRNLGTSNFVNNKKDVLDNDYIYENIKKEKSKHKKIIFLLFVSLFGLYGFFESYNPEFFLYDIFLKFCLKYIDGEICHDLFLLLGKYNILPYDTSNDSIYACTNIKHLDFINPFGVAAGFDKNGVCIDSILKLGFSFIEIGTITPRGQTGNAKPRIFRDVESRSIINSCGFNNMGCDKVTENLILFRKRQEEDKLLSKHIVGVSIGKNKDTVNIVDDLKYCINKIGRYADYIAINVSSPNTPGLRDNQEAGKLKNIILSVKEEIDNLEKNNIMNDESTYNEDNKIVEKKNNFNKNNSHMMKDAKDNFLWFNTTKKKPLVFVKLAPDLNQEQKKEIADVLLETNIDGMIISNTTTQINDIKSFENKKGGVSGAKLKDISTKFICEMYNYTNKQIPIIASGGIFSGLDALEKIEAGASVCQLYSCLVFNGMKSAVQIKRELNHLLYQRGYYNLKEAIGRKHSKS
# [15] = P. aeruginosa biofilm formation inhibitors, primary screen, strain PAO1, LB-PBS medium, absorbance 600 nm (AID 1176); note: test concentration not given here; conditions: P. aeruginosa PAO1 growth/biofilm, A600, 12 h; higher = more signal
# [16] = S. cerevisiae RM11-1a growth modifiers, primary screen, strain RM11-1a, OD600, basal, 24 h (AID 1177); conditions: OD600, 24 h, higher = more signal, called active from +8 up or from −8 down;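 note: cultures grown under basal conditions with no added stressor; test concentration not given here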
# [17] = E. coli acrAB mutant growth effects, primary screen, E. coli filamentation inducers, strain DRC39, OD650, 24 h (AID 1178); conditions: higher = more signal, called active from +8 up or from −8 down;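 note: growth measured as culture turbidity by optical density at 650 nm; test concentration not given here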
# [18] = E. coli acrAB mutant growth effects, primary screen, E. coli filamentation inducers, strain DRC39, OD650, 48 h (AID 1179);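 note: screen aims at cell division blockers that make cells filament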; conditions: E. coli DRC39 delta-acrAB growth, higher = more signal, called active from +8 up or from −8 down
# [19] = RPMI8226 myeloma cell viability, profiling panel, resazurin fluorescence, basal, 24 h, PK04 Diversity Set (AID 1180); conditions: higher = more signal;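 note: RPMI8826 multiple myeloma cell line at 5000 cells per well; test concentration not given here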
# [20] = molecular target: E3 ubiquitin-protein ligase XIAP (Homo sapiens) (UniProt P98170); experiment: XIAP binders, primary screen, biophysical, small-molecule microarray, fluorescence 635 nm (AID 1181); conditions: small-molecule microarray binding, higher = more signal;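 note: score merges 667 nm emission and signal to noise over triplicate slides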
# E3 ubiquitin-protein ligase XIAP (Homo sapiens), sequence (P98170 whole entry, looked up): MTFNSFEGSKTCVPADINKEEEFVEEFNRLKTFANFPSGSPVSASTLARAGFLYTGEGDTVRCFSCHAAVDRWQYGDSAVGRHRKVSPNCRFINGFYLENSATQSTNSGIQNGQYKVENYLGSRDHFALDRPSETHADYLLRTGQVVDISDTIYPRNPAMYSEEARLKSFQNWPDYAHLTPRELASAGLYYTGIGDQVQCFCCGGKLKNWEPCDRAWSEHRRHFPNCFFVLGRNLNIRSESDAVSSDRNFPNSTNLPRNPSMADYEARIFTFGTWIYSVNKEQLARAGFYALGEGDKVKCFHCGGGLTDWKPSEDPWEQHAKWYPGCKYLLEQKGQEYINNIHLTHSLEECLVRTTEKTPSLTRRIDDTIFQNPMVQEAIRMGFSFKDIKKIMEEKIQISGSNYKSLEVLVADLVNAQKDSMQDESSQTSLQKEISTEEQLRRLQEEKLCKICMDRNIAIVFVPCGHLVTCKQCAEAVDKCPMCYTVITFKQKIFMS
Compound,z-score [1],z-score [2],z-score [3],z-score [4],z-score [5],z-score [6],z-score [7],z-score [8],z-score [9],z-score [10],z-score [11],z-score [12],z-score [13],composite z-score [14],z-score [15],z-score [16],z-score [17],z-score [18],z-score [19],composite z-score [20]
CCC=CCCC(OC(=O)c1ccc(Br)cc1)C1=CCCCC1=O (stereo not given),-0.211,-0.648,-0.805,-3.68,-3.51,-1.12,-0.711 (inactive),-0.449,-1.97,0.863 (inactive),-0.0791,-2.43 (inactive),-1.06 (inactive),-1.38 (inactive),0.119 (inactive),-0.791 (inactive),0.181 (inactive),0.0322 (inactive),-0.88,-0.291
CC(C)CON=C1C[C@@H](O)[C@@H](O)[C@@H]2[C@@H]3C(=O)N(c4cccc(Oc5ccccc5)c4)C(=O)[C@@H]3CC[C@@H]12,1.52,0.797,0.626,-0.779,0.0135,0.291,0.411 (inactive),0.615,-1.78,-0.908 (inactive),-0.271,-1.81 (inactive),-1.5 (inactive),-1.71 (inactive),0.659 (inactive),-1.86 (inactive),-0.321 (inactive),-0.791 (inactive),-0.0778,0.125
C#CCCCON=C1[C@H]2CCn3c(=O)n(-c4ccccc4)c(=O)n3[C@H]2[C@H](O)[C@@H]2O[C@H]12,-0.212,0.356,1.09,0.0128,-0.352,0.85,0.182 (inactive),1.03,-0.61,-1.39 (inactive),-0.775,-1.34 (inactive),-2.23 (inactive),-1.16 (inactive),0.352 (inactive),-1.93 (inactive),-0.536 (inactive),-0.231 (inactive),-1.7,-0.147
CCOC(=O)[C@H](Cc1ccccc1)NC(=O)CCC1CC(OC(=O)NCc2cccc3ccccc23)CC2(CCCC(COC(=O)NCCC(C)C)O2)O1 (stereo not given in full),0.509,-0.0617,-0.166,0.389,0.302,-0.433,-0.133 (inactive),-0.758,-0.121,1.32 (inactive),1.15,-1.07 (inactive),1.3 (inactive),-0.619 (inactive),0.238 (inactive),-0.886 (inactive),-0.427 (inactive),0.319 (inactive),1.82,0.0867
O=C1[C@H]2[C@H]3[C@H](O)[C@H](O)CC(=NO[C@@H]4O[C@H](CO)[C@@H](O)[C@H](O)[C@H]4O)[C@H]3CC[C@H]2C(=O)N1c1cccc(Oc2ccccc2)c1,-0.0287,-0.171,-0.733,0.411,-0.782,0.629,-0.235 (inactive),0.142,-0.827,1.08 (inactive),0.648,0.439 (inactive),-0.0137 (inactive),0.0087 (inactive),-0.708 (inactive),-0.929 (inactive),-0.0313 (inactive),-0.49 (inactive),0.394,-0.0773
CC(C)=CCCC(C)=CCON=C1C[C@@H](O)[C@@H](O)[C@@H]2[C@@H]3C(=O)N(Cc4ccccc4)C(=O)[C@@H]3CC[C@@H]12,0.123,-0.827,-1.45,0.732,0.107,0.786,0.199 (inactive),-0.11,-0.689,0.708 (inactive),1.42,-0.404 (inactive),0.772 (inactive),0.317 (inactive),-0.143 (inactive),0.581 (inactive),0.593 (inactive),1.01 (inactive),0.97,-0.121
C[C@@H](ON=C1[C@H]2CCn3c(=O)n(-c4ccccc4)c(=O)n3[C@H]2[C@H](O)[C@@H]2O[C@H]12)c1cn([C@@H]2COC[C@H]2O)nn1,0.0219,-0.15,0.373,-0.289,-0.292,-0.377,-1.84 (inactive),-0.0731,-0.696,0.0264 (inactive),-0.311,0.337 (inactive),-0.739 (inactive),-0.642 (inactive),0.523 (inactive),-1.01 (inactive),0.0645 (inactive),-0.317 (inactive),-0.715,-0.189
CC[C@@H](c1ccccc1)n1c(=O)n2n(c1=O)[C@H]1[C@H](O)[C@@H]3O[C@@H]3C(=O)[C@H]1CC2,-0.0457,1.16,-0.481,-3.07,-2.84,-0.914,-0.491 (inactive),-0.924,-1.72,-0.565 (inactive),-0.797,-1.57 (inactive),-2.15 (inactive),0.807 (inactive),-0.626 (inactive),-0.552 (inactive),0.285 (inactive),0.216 (inactive),-2.04,0.0641
CCOC(=O)[C@H](Cc1ccccc1)NC(=O)OC1CC(CCC2CC(CC)=NO2)OC2(CCCC(COC(=O)NCCC(C)C)O2)C1 (stereo not given in full),-0.0093,-1.14,-1.1,-3.44,-3.72,-0.0294,0.513 (inactive),-0.462,-1.22,0.453 (inactive),0.239,0.633 (inactive),0.264 (inactive),-0.133 (inactive),0.226 (inactive),0.136 (inactive),0.347 (inactive),0.205 (inactive),0.65,-0.22
